# Only some compounds are listed: those with a hit (about 3% of all), similar ones and a draw of the others.
# TR SRC2 fluor cs: counter-screen for TRb-SRC2 inhibitors: fluorescence interference | TRb/SRC2 Texas Red total fluorescence interference | AID 1479 | Potency, µM (series often up to 106 µM), without a hit: at the top dose fluorescence change, negative = quenching | hit rate 0.29% among 280,000; active = well fitted curve in either direction with a large enough effect; inconclusive = small, poorly fitted or top-dose-only effect
#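 Human TRb ligand-binding domain at 0.6 uM with 20 nM Texas Red SRC2 peptide in Tris buffer containing 1 uM T3 and 5% DMSO, incubated with compound 5 h at ambient temperature. Total fluorescence (555/632 nm) calculated as parallel + 2 × perpendicular.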
# TRb-SRC2 inh: disrupts binding of human TR beta to SRC2 | TRbeta-SRC2 peptide binding, fluorescence polarization; receptor liganded with 1 µM T3 | P10828 | Potency, µM (highest dose often 106 µM), for inactives: at the highest dose activity change, negative = inhibition, hits mostly inhibitors | hit rate 0.065% among 280,000;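 also: plate controls were bound peptide for no effect and peptide without receptor for full effect; nearly all actives have a fitted effect of over 50% in size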
# Target sequence (P10828 whole entry, looked up): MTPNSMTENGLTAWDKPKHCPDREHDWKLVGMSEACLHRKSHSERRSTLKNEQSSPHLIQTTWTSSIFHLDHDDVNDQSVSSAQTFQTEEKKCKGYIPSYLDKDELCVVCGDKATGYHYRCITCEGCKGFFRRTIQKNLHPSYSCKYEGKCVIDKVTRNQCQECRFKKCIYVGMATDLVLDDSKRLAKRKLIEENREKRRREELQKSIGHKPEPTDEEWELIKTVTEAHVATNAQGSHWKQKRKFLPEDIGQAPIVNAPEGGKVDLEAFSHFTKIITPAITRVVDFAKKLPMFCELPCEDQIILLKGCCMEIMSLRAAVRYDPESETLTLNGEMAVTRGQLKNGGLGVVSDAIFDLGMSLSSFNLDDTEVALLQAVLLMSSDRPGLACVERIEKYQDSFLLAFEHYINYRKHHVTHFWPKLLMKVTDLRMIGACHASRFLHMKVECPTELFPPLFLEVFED
#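 Quantitative HTS by FP: 0.6 uM TRb LBD, 20 nM labeled SRC2 20-mer, 1 uM T3, 5% DMSO; 5 hr ambient incubation; % activity per concentration and potencies from concentration series.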
# Tau fluor counter: counter-screen for tau fibril formation inhibitors; Potency, µM (doses to about 57.7 µM), for inactives: at the top dose activity change, negative = decrease; tau K18 P301L Alexa594 fluorescence, heparin fibrillization; hit rate 0.93% among 280,000; also: nearly all actives have a fitted effect of over 55% in size
#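 Human K18 P301L tau (15 uM unlabeled plus 0.24 uM Alexa 594-labeled, final) in 100 mM sodium acetate pH 7 was mixed with compound and 20 uM heparin and incubated 6 hr at 37 C.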
# Tau ThT inhib: inhibitors of human tau fibril formation, thioflavin T binding; P10636; recombinant tau K18 P301L (four-repeat tau fragment), heparin-induced fibrillization, ThT fluorescence; Potency, µM (highest dose often 57.4 µM), inactives show at the top dose activity, negative = inhibition, hits mostly inhibitors; hit rate 2.1% among 270,000; AID 1460; also: nearly all actives have a fitted effect of over 55% in size
# Target sequence (P10636 561-689 P618L limits assumed): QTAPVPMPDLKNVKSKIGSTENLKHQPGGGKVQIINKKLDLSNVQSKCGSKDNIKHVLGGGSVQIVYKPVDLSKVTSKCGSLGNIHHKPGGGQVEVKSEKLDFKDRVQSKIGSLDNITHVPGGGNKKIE
#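 K18 P301L tau (15 uM + 0.24 uM Alexa 594-tagged), heparin 20 uM, NaOAc pH 7, 6 h 37 C; ThT 30 uM, 1 h RT, ex 450/em 510 nm.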
# Tau fibril FP: blocks human tau fibril formation measured by polarization | AID 1468 | hit rate 0.39% among 280,000 | K18 P301L tau heparin fibrillization, Alexa594 FP, 6 h | Potency, µM (top dose mostly 57.7 µM), inactives show at the top dose activity, negative = inhibition, most hits filed as inhibitors | P10636; also: nearly all actives have a fitted effect of over 55% in size
#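 FP of Alexa 594-tau after heparin (20 uM) induction. Substrate: human K18 P301L, 15 uM unlabeled, 0.24 uM labeled. Buffer 100 mM sodium acetate pH 7. 6 hr, 37 C.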
# Numbers without * were called inactive; ? = inconclusive; . = no result shown; [ ] = remark or other dose. Unless noted, calls follow the shape of the dose curve; as a rule, active = well fitted curve in the direction sought with a large enough effect; inconclusive = small, poorly fitted or top-dose-only effect, or another doubt; inactive = no such curve, though single readings can be large; an effect the other way counts as inactive or inconclusive. Unless noted, % is scaled to controls: 0 for no effect and ±100 for the full control effect; potency is read from the fitted curve at half-maximal effect.
SMILES,TR SRC2 fluor cs,TRb-SRC2 inh,Tau fluor counter,Tau ThT inhib,Tau fibril FP
Clc1ccc(Nc2c(-c3ccccc3Cl)nc3ccc(Cl)cn23)cc1,2.2%,-3.2%,-20.4%,0.2%,6.0%
CCc1ccc(OCC(=O)Nc2cc(-c3ccc(C)cc3)no2)cc1,-2.1%,-1.5%,-2.2%,?,-7.3%
COc1cccc(NC(=O)Nc2ccc(C(C)(C)C)cc2)c1,1.5%,9.3%,28.2µM*[quencher],-9.5%,?
CCCN1C(=O)S/C(=C\c2ccc(N3CCOCC3)o2)C1=O,-0.5%,4.3%,-26.6%,17.8µM*,-18.1%
COc1cc(NCc2ccc3nc(N)nc(N)c3c2C)cc(OC)c1OC,-17.6%,-2.8%,?,20µM*,?
CN(c1ccc(OCC(=O)OCC(=O)Nc2ccccc2)cc1)S(=O)(=O)c1cccs1,5.01µM*[quencher],-27.0%[53 µM],-11.1%,1.0%,?
COc1cccc(NS(=O)(=O)c2ccc3[nH]cc(C(=O)NC4CCCCC4)c(=O)c3c2)c1,-0.7%,-3.4%,3.55µM*[quencher],?,7.08µM*
O=C(Nc1ccc2c(c1)OCCO2)Nc1ccc2c(c1)OCO2,-5.8%,-5.1%,?,?,?
O=C(CSC(=S)N1CCCC1)c1cc(Br)cc(Br)c1O,18.2%,16.7%,14.1%,?,6.0%
CC(=O)c1ccc(NC(=O)Nc2cccc(Cl)c2)cc1,1.4%,4.4%,14.1µM*[quencher],?,20µM*
COc1ccccc1NC(=O)c1cc2cc3ccc(OC)c(Cl)c3nc2s1,-4.0%,3.4%,-0.2%,1.2%,-3.1%
Cc1ccc(NC(=O)NCC2CCN(Cc3cccc(Cl)c3)CC2)cc1Cl,-0.8%,-5.2%,?,-7.5%,28.2µM*
NCCc1nc2cccnc2n1-c1ccccc1,1.3%,-0.8%,1.5%,1.1%,7.4%
COc1ccc(CC(=O)NCCc2sc(-c3ccc(Cl)cc3)nc2C)cc1OC,-16.2%,0.6%,-12.9%,-16.9%,-7.5%
Cc1ccc(CCNC(=O)c2ccc3[nH]c(C)c(C)c3c2)cc1,-0.3%,1.1%,?,?,11.6%
COc1ccccc1OCC(=O)N(Cc1ccc(N(C)C)cc1)CC1CCCO1 (stereo not given),0.2%,-7.7%,-9.5%,-5.6%,1.5%
CCCC(Oc1ccc(Br)cc1)c1nc2c3cc(OC)c(OC)cc3nc(=S)n2[nH]1 (stereo not given),-2.7%,-0.1%,15.8µM*[quencher],-6.5%,?
CC(=O)N[C@@H](C(=O)O)C(C)(C)SN=O,-0.8%,10.8%,-19.8%,28.2µM*,?
CCC(=O)Oc1c(Sc2ccc(C)cc2)c(C)nn1-c1ccccc1,-2.0%,3.4%,-22.8%,?,?
COc1cc(C2CC(=O)N3CN(c4ccccc4C)CSC3=C2C#N)cc(OC)c1OC (stereo not given),-2.3%,7.0%,-12.7%,22.4µM*,?
COc1ccc(NC(=O)Nc2cccs2)cc1OC,-5.2%,-5.9%,?,15.8µM*,1.6%
CC(Cc1ccc(O)c(O)c1)(NN)C(=O)O (stereo not given),-9.6%,1.5%,-23.8%,14.1µM*,?
CC(/C=C1\SC(=S)N(CC(=O)N2CCN(c3ccccc3)CC2)C1=O)=C\c1ccccc1,-0.4%,0.2%,-22.2%,?,2.2%
Oc1ccc(Br)cc1-c1nc2cnccn2c1NC1CCCCC1,1.7%,-4.5%,14.1µM*[quencher],?,?
COc1ccc(-c2cc(C(F)(F)F)nc(NCc3ccccc3)n2)cc1,-3.2%,3.4%,-28.2%,-11.7%,?
SMILES,TR SRC2 fluor cs,TRb-SRC2 inh,Tau fluor counter,Tau ThT inhib,Tau fibril FP
COc1cc2c(C#N)c(N3CCN(C)CC3)nc(N)c2c(N)n1,-7.7%,-8.2%,-4.3%,-8.1%,9.0%
COc1cc(S(=O)(=O)NCCc2c(C)[nH]c3ccccc23)c(C)cc1C,2.3%,-3.7%,12.6µM*[quencher],?,?
COc1ccc2[nH]c3c4c(ccc3c2c1)C(=O)C=CC4=O,-13.5%,-6.7%,2µM*[quencher],3.55µM*,11.2µM*
Cc1nc2ccc(NC(=O)c3cccc(S(=O)(=O)N(C)c4ccccc4)c3)cc2s1,1.2%,-1.4%,?,0.5%,-11.7%
CC(=O)Oc1c(Cl)cc(Cl)cc1/C=C/c1ccc2ccccc2n1,-1.6%,0.1%,-18.7%,-18.0%,-8.6%
C=CC[C@@H]1C=C[C@@H](O/N=C\[C@@H](NS(=O)(=O)c2ccc(C)cc2)[C@H](C)/C=C\CC(=O)OC)[C@@H](CO)O1,-0.3%[11.2 µM],1.2%[11.2 µM],-3.3%[11.6 µM],-1.0%[11.5 µM],-6.6%[11.6 µM]
CNC(=S)N=Nc1c(O)[nH]c2ccccc12,-6.0%,0.9%,-17.7%,?,-15.5%
COc1ccccc1NS(=O)(=O)c1cccc(NC(=O)Nc2ccc(Cl)cc2)c1,0.2%,11.5%,?,7.1%,28.2µM*
COc1cc(/C=C2/S/C(=N/S(=O)(=O)Cc3ccccc3)NC2=O)c([N+](=O)[O-])cc1OC,2.7%,-6.7%,-9.6%,?,-6.0%
CCN(CC)c1ccc(C(=C2C=CC(=[N+](CC)CC)C=C2)c2ccccc2)cc1,0.2%,-7.9%,.,.,.
COc1ccc(-c2cc(-c3ccccc3)c(C#N)c(SCC(=O)Nc3ncc(C)s3)n2)cc1,-2.5%,-0.2%,-27.9%,-8.9%,28.2µM*
O=C(N/N=C\c1ccc(-c2ccccc2[N+](=O)[O-])o1)C1COc2cc3ccccc3cc2O1 (stereo not given),2.3%,-2.4%,?,11.2µM*,?
O=c1oc2c(O)c(O)cc3c(=O)oc4c(O)c(O)cc1c4c23,?,-2.0%,?,14.1µM*,?
O=c1cc(-c2ccc(Cl)cc2)oc(=O)[nH]1,-1.7%,2.1%,-2.1%,-6.4%,-0.6%
COc1ccc(C(=O)Nc2ccc(OCC(F)(F)C(F)F)c(C(F)(F)F)c2)cc1OC,-5.6%,-2.9%,?,1.1%,22.4µM*
COC(=O)c1ccccc1N/C=C1\CCc2c(c(C)nn2-c2ccccn2)C1=O,-22.6%,?,?,14.1µM*,?
COc1ccc(-c2cnc(N)nc2-c2ccc(OCc3ccccc3)cc2O)cc1,-0.5%,3.2%,?,-11.0%,?
Cc1ccc2oc(-c3cc(NC(=O)Cc4ccccc4)ccc3Cl)nc2c1,-1.1%,3.6%,?,-3.5%,?
CSC1=NSC2=NC(=O)/C(=C/c3coc4ccc(O)cc4c3=O)C(=N)N12,-7.3%,-2.7%,?,22.4µM*,-4.9%
S=C(c1ccc(-c2ccc(Br)cc2)o1)N1CCOCC1,-0.4%,-1.4%,-25.3%,.,-5.1%
CCOC(=O)C1=C(C)N(c2ccc(C)cc2)C(=O)/C1=C\c1cccs1,-0.6%,-9.9%,-25.4%,15.8µM*,-17.7%
O=C(Nc1ccccc1)/C(=C\c1cccs1)NC(=O)c1ccccc1,0.0282µM*[quencher],-12.9%,-1.4%,-1.9%,-7.2%

# Screening results: PubChem, National Center for Advancing Translational Sciences (NCATS)
